# Experimental data taken from PubChem BioAssay AID2029 (NMMLSC, 2009).
# About 210 (0.066%) of roughly 320,000 compounds were called active. This excerpt belongs to a sample that is enriched for actives. Unmarked numbers belong to inactive results.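 Rule for the calls: active = GFP response relative to DMSO above a set limit, near the screen mean plus 3 SD (cut at about 150% in these data); inconclusive = Fewer than 70 cells measured for a yeast strain; inactive = the rest.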
# Assay: modulators of CIT2-GFP expression in yeast, primary screen, S. cerevisiae, GFP fusion, multiplex flow cytometry, MLPCN library (AID 2029);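 note: ratio of well median GFP fluorescence to mean of DMSO wells on the plate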
# Conditions: S. cerevisiae CIT2-GFP strain, 3 h, at 10 µM, active compounds read high, 100 means same as DMSO wells
row,SMILES,GFP response vs DMSO
1,CCc1ccc(Oc2coc3cc(O)ccc3c2=O)cc1,94.9%
2,CN(CC(=O)Nc1ccc(C(N)=O)cc1)S(=O)(=O)c1ccc2c(c1)OCCO2,110%
3,COC(=O)C1=C(C)N(Cc2ccccc2)C(=NCCCOC(C)C)N[C@H]1c1ccccc1,69.2%
4,CN(C)CCN(C(=O)C1=COCCO1)c1nc2ccc(Cl)cc2s1,92.3%
5,Cc1noc(NS(=O)(=O)c2ccc(N3CC(O)=C(c4ccccc4)C3=N)cc2)c1C,103%
6,COc1cc(C(=O)N(C)Cc2cccc(OC)c2OC)ccc1OCC(=O)Nc1cccc(C(F)(F)F)c1,101%
7,COc1ccccc1CCCNC(=O)C1CCC(=O)N(CCN2CCOCC2)C1 (centres undefined),94.1%
8,COc1ccccc1C(=O)NCCC(=O)NC1=NCCS1,105%
9,CCn1c(/C=C/c2ccc([N+](=O)[O-])o2)nc2ccccc2c1=O,210% (active)
10,Cc1ccc(C)c(Cn2nnc3c(=O)[nH]c(C(=O)Nc4ccc(F)cc4)nc32)c1,99.3%
11,CC1CCCCC1NC(=O)COc1ccc(C#N)cc1 (centres undefined),100%
12,COc1ccc(C2(C)ON(c3ccccc3C(F)(F)F)C2=O)cc1 (centres undefined),97%
13,O=C(O)CC(SCC(=O)Nc1ccc(Br)cc1)C(=O)O (centres undefined),101%
14,O=C(c1ccc2ccccc2n1)N1CCN(c2ccccc2Cl)CC1,94.9%
15,COc1ccccc1C(CNC(=O)c1ccc(C)c(S(=O)(=O)N2CCCCC2)c1)N(C)C (centres undefined),97.1%
16,COc1ccc(CN2CC[C@H]3C=CC[C@@H](C(=O)N4CCOCC4)[C@H]3C2=O)cc1OC,99.2%
17,O=C(NC(=S)NC1CCS(=O)(=O)C1)c1cccc([N+](=O)[O-])c1 (centres undefined),155% (active)
18,COc1ccc(-c2cc(=O)oc3cc(OCC(=O)N[C@@H](Cc4c[nH]c5ccccc45)C(=O)O)ccc23)cc1,110%
19,CCCCNC(=O)N(O)C1N(/N=C/c2ccc(N(C)C)cc2)C(=S)SC1(C)C (centres undefined),105%
20,C#CCN(N(C)c1ncc(C(F)(F)F)cc1Cl)S(=O)(=O)c1ccc2ccccc2c1,101%

row,SMILES,GFP response vs DMSO
1,COCC(C)n1c(SCC(=O)NC2CCCCC2C)nc2ccccc2c1=O (centres undefined),101%
2,CN(c1ccccc1)c1ccc(/C=c2\s/c(=C(/C#N)C(=O)C(C)(C)C)n(Cc3ccco3)c2=O)cc1,352% (active)
3,CC1=C2C(=O)OC(c3ccoc3)C2(C)CCC1 (centres undefined),103%
4,CC(Oc1ccc(Cl)cc1)c1ccnn1S(C)(=O)=O (centres undefined),88.9%
5,CC1(C)CC(CNCCC(c2ccc(F)cc2)c2ccco2)CCO1 (centres undefined),109%
6,COc1ccc(NC(=O)CC(NC(C)c2ccccc2)C(=O)O)cc1 (centres undefined),101%
7,COc1ccccc1C(=O)OCC(=O)Nc1cccc(S(=O)(=O)NC2=NCCCCC2)c1,118%
8,Cc1ccc(NC(=O)C(CC(=O)O)C2CCCO2)c(C)c1 (centres undefined),98.9%
9,COc1ccc(NC(=O)CCn2ccnc2)c(OC)c1,106%
10,CC1CCN(C(=S)c2cccc([N+](=O)[O-])c2)CC1,102%
11,CC(C)NC(=O)C(c1ccc(F)cc1)N(C(=O)CCC(=O)Nc1ccccn1)c1ccccc1F (centres undefined),88.4%
12,NC(=O)c1oc2ccccc2c1NC(=O)CS(=O)(=O)c1ccccc1,110%
13,O=C(NCC1CCCO1)c1ccccc1-c1nc(-c2ccccc2Cl)no1 (centres undefined),77%
14,O=C(Oc1cccc(C(=S)N2CCOCC2)c1)c1cccc(Cl)c1,94.4%
15,Cc1cccc(NS(=O)(=O)c2ccc(C)c(C(=O)NCc3cccnc3)c2)c1,107%
16,COc1cc(/C=C/C(=O)O)cc(S(=O)(=O)Nc2ccccc2SC)c1OC,110%
17,CCOc1ccc(OCC)c(NC(=O)CSc2nnc(Cn3cnc4ccccc43)n2C)c1,99%
18,Cc1cc(C)cc(NS(=O)(=O)Cc2ccccc2)c1,103%
19,CSCCC(NS(=O)(=O)c1ccc(C)cc1)C(=O)N1CCCC1 (centres undefined),90.1%
20,O=C(COC(=O)Cn1cnc2ccccc2c1=O)NCC12CC3CC(CC(C3)C1)C2,101%

row,SMILES,GFP response vs DMSO
1,CCCc1nn(C)c2c(=O)[nH]c(-c3cc(S(N)(=O)=O)ccc3OCC)nc12,96%
2,O=C(N/C(=C\c1ccc([N+](=O)[O-])cc1)C(=O)N1CCOCC1)c1cccc(Br)c1,100%
3,CCOc1cccc(-c2nnc(SCC(=O)NC3CC3)n2C)c1,98.9%
4,N#Cc1nc(N)nc(N(c2ccccc2)c2ccccc2)n1,113%
5,COc1ccc(-n2nnc3c(=O)n(CC(=O)N4CCC(Cc5ccccc5)CC4)cnc32)cc1,89.3%
6,Cc1noc(C)c1CSc1nc2cc(S(=O)(=O)N3CCOCC3)ccc2o1,111%
7,CCOc1ccc(Nc2nc(Cc3nnc(SCC(=O)c4ccc(C)cc4)o3)cs2)cc1,89.8%
8,O=C(NCC(=O)N1CCCCCCC1)c1ccccc1Cl,106%
9,CCn1c(=O)c([N+](=O)[O-])c(NCc2ccc3c(c2)OCO3)c2ccccc21,88.2%
10,CC(C)C(NC(=O)C1CCC(C(C)(C)C)CC1)C(=O)NCCCN1CCCCC1 (centres undefined),94.8%
11,CCOc1ccc(NS(=O)(=O)c2ccc(C)c(C(N)=O)c2)cc1,94%
12,O=C(NCC(F)(F)F)Nc1nnc(C(F)(F)F)s1,97.4%
13,CCCCn1c(N)c(N2CCOCC2)c(=O)n(CC(=O)NCCc2ccccc2)c1=O,105%
14,Cc1ccc(-c2nc(CS(=O)(=O)CC(=O)NCc3ccc4c(c3)OCO4)c(C)o2)cc1,94.3%
15,CC1CC1C(=O)OCC(=O)c1c(N)n(C)c(=O)n(C)c1=O (centres undefined),97.2%
16,Cc1cc(N=Nc2ccc3ccccc3c2)ccc1O,97.3%
17,C[n+]1ccc(/C=C/c2c[nH]c3ccccc23)cc1,274% (active)
18,CC(OC(=O)CNC(=O)c1ccco1)C(=O)Nc1ccc(Cl)cn1 (centres undefined),98.1%
19,CC(=O)N(CCCN(C)C)c1nc2ccc(C)cc2s1,111%
